The panel holds about 79,000 compounds, 15% with a hit somewhere; the sample as a whole holds those more often. A number with no mark means an inactive call. Activity calls are given as the source filed them. Rule as the data show it: active = growth inhibition above about 70%; inactive = the rest.
What was measured:
[1] = NCI Yeast Anticancer Drug Screen. Data for the rad50 strain (AID 155);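 also: 0% = growth of vehicle-only cultures of the same strain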; conditions: S. cerevisiae rad50 strain growth inhibition, hits give high values
Outline: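 Readout: growth inhibition relative to vehicle-treated cultures. Compound exposure was carried out in a genetically defined yeast strain deficient in DNA damage repair.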

[2] = NCI Yeast Anticancer Drug Screen. Data for the mec2-1 strain (AID 157); conditions: S. cerevisiae mec2-1 strain, hits give high values
Outline: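 Cells of the genetically defined mec2-1 yeast strain are incubated with test compound. Inhibition of growth is calculated against vehicle-treated controls.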

[3] = NCI Yeast Anticancer Drug Screen. Data for the sgs1 mgt1 strain (AID 161);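 also: 0% = growth of cultures given vehicle only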; conditions: S. cerevisiae sgs1 mgt1 strain, hits give high values
Outline: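 Inhibition of yeast growth, normalised to vehicle-treated controls, is reported for a strain bearing genetic alterations in DNA damage repair.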

[4] = NCI Yeast Anticancer Drug Screen. Data for the cln2 rad14 strain (AID 165);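 also: 0% = growth equal to vehicle treated cultures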; conditions: S. cerevisiae cln2 rad14 strain, hits give high values
Outline: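 The screen exposed genetically defined yeast (cln2 rad14) to test compounds and scored growth inhibition relative to vehicle-treated controls.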

[5] = NCI Yeast Anticancer Drug Screen. Data for the bub3 strain (AID 167); conditions: S. cerevisiae bub3 mutant strain, hits give high values
Outline: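 Readout: yeast growth inhibition, expressed relative to vehicle-only wells. The test organism is a mutant strain from a panel with lesions in DNA repair or checkpoint genes.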

[6] = NCI Yeast Anticancer Drug Screen. Data for the mlh1 rad18 strain (AID 175); conditions: S. cerevisiae mlh1 rad18 strain growth inhibition, hits give high values
Outline: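 Compound-treated yeast growth, normalised to vehicle controls. Strain bears defined DNA repair mutations.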

[7] = at 5.0 µM (retest, dose inferred, filed as 0.5)
[8] = at 50.0 µM (retest, dose inferred, filed as 5.0)

Row | SMILES | growth inhibition [1, 7] | growth inhibition [1, 8] | growth inhibition ([1]; at 50.0 µM) | growth inhibition [2, 7] | growth inhibition [2, 8] | growth inhibition ([2]; at 50.0 µM) | growth inhibition [3, 7] | growth inhibition [3, 8] | growth inhibition ([3]; at 50.0 µM) | growth inhibition [4, 7] | growth inhibition [4, 8] | growth inhibition ([4]; at 50.0 µM) | growth inhibition [5, 7] | growth inhibition [5, 8] | growth inhibition ([5]; at 50.0 µM) | growth inhibition [6, 7] | growth inhibition [6, 8] | growth inhibition ([6]; at 50.0 µM)
1 | O=c1[nH]c2c([N+](=O)[O-])cc(Cl)cc2nc1/C=C(\O)c1ccccc1 | 17% | 81% (active) | 49.6% | -3% | 65% | 4.65% | 7% | 63% | 66.8% | 4% | 59% | 45.4% | 16% | 77% (active) | -2.5% | -9% | 80% (active) | 83.9% (active)
2 | Cc1nc(N2N=C(c3ccc(Cl)cc3)CCC2=O)sc1[N+](=O)[O-] | 10% | 85% (active) | 85% (active) | 13% | 65% | 86.5% (active) | -1% | 71% (active) | 83.7% (active) | 12% | 46% | 82% (active) | 10% | 88% (active) | 84% (active) | -12% | 92% (active) | 65.2%
3 | O=C(Nc1ccc(C(=O)c2ccccc2)cc1)Nc1ccc(Cl)c(Cl)c1 | 23% | 96% (active) | 92.5% (active) | 9% | 97% (active) | 95.2% (active) | 23% | 97% (active) | 94.8% (active) | 30% | 91% (active) | 94.5% (active) | 31% | 98% (active) | 96.1% (active) | 38% | 97% (active) | 94.7% (active)
4 | Cc1c2cc[n+](C)cc2c(C)c2c1sc1ccccc12 | 21% | 97% (active) | 39.4% | -2% | 98% (active) | 91.2% (active) | 18% | 99% (active) | 90.8% (active) | 4% | 97% (active) | 91.5% (active) | 16% | 99% (active) | 92.7% (active) | 8% | 97% (active) | 91.5% (active)
5 | O=C(CNC(=O)c1ccccc1)Oc1c(Cl)c(Cl)c(Cl)c(Cl)c1Cl | 12% | 61% | 75% (active) | 42% | 82% (active) | 74.8% (active) | 38% | 89% (active) | 90.8% (active) | 7% | 42% | 65.9% | 1% | 45% | 34% | 50% | 90% (active) | 77.5% (active)
6 | O=C1C=CC(=Nc2cc3c(cc2Br)-c2ccccc2C3Br)O1 (configuration not stated) | 23% | 99% (active) | 28.9% | 20% | 99% (active) | 79.8% (active) | 15% | 100% (active) | 21.4% | 6% | 99% (active) | -12.8% | 7% | 99% (active) | -3.95% | 26% | 99% (active) | 28.9%
7 | CCOC(=O)c1cnc(SCc2ccc(Cl)cc2Cl)nc1Cl | 1% | 47% | 38.4% | 0% | 73% (active) | 54.6% | 16% | 66% | 58.5% | -3% | 59% | 71.8% (active) | 0% | 54% | 25.7% | 0% | 62% | 65%
8 | COC(=O)c1cc2c(c(C(=O)OC)c1O)C(=O)C=CC2=O | 2% | 78% (active) | 84.5% (active) | 8% | 95% (active) | 84% (active) | 5% | 80% (active) | 80% (active) | 10% | 95% (active) | 56.3% | -2% | 90% (active) | 69.8% | -28% | 95% (active) | 70.6% (active)
9 | CCCN(CCC)C(=S)N/N=C(/C)c1ccccc1O | -8% | 98% (active) | 77.8% (active) | -29% | 98% (active) | 85.7% (active) | -29% | 97% (active) | 87.2% (active) | -26% | 97% (active) | 86.8% (active) | -58% | 98% (active) | 89% (active) | -23% | 98% (active) | 90.8% (active)
10 | O=c1oc2cc(N=Cc3ccc4c(c3)OCO4)ccc2c2ccccc12 | -3% | 39% | 80.7% (active) | 1% | 24% | 8.65% | -7% | 4% | 0.25% | -17% | 8% | 1.2% | -4% | 5% | 25.6% | 2% | 42% | 24.9%
11 | C1C2OC2C2C1C1CC2C2OC12 (configuration not stated) | 1% | -3% | 7.9% | 0% | -4% | -12.8% | -3% | -15% | -2.55% | 2% | 2% | 19.4% | 1% | 1% | -12.9% | 1% | -1% | -0.1%
12 | c1ccc(N=C2c3ccsc3C(=Nc3ccccc3)c3ccsc32)cc1 | 25% | 98% (active) | 80% (active) | 22% | 98% (active) | 75.5% (active) | 21% | 93% (active) | 81.7% (active) | 5% | 53% | 84.5% (active) | 51% | 97% (active) | 81.6% (active) | 29% | 97% (active) | 85.6% (active)
13 | S=C(NC(=S)Nc1ccc(Cl)cc1)Nc1ccc(Cl)cc1 | 4% | -4% | 68% | 1% | 2% | 61.9% | 5% | 8% | 72.1% (active) | -9% | -8% | 50.8% | -4% | 2% | 77.6% (active) | 20% | 10% | 78.7% (active)
14 | O=Cc1cc(O)ccc1Br | 33% | 96% (active) | 71.3% (active) | 28% | 96% (active) | 76.8% (active) | 37% | 97% (active) | 91.6% (active) | 29% | 58% | 82.7% (active) | 40% | 99% (active) | 89.3% (active) | 32% | 98% (active) | 79.6% (active)
15 | CN(C)c1ccc(C(=C2C=CC(=[N+](C)C)C=C2)c2ccc(N(C)C)cc2)cc1 (tested in a mixture with another compound) | 98% (active) | 90% (active) | 87.5% (active) | 99% (active) | 93% (active) | 88% (active) | 98% (active) | 95% (active) | 89.7% (active) | 99% (active) | 95% (active) | 87.7% (active) | 98% (active) | 93% (active) | 88.5% (active) | 98% (active) | 91% (active) | 86.5% (active)
16 | CCNc1ccc2c(c1)Cc1ccccc1-2 | 45% | 91% (active) | 95.2% (active) | 4% | 38% | 59.8% | 62% | 90% (active) | 96% (active) | 3% | 73% (active) | 71.8% (active) | -11% | 33% | 12.1% | 27% | 87% (active) | 90.7% (active)
17 | CC(C)/C=N/N(CCOC(=O)Nc1ccccc1)C(=O)Nc1ccccc1 | 8% | -6% | -3.85% | -6% | -12% | 14.3% | -1% | -6% | -12.7% | -5% | -1% | 82.2% (active) | -7% | -9% | 16.1% | -3% | -5% | 6.9%
18 | C[n+]1c(/C=C/c2ccc([N+](=O)[O-])cc2)ccc2ccccc21 | 6% | 85% (active) | 42% | -2% | 89% (active) | 60.8% | 2% | 77% (active) | 69.7% | 12% | 77% (active) | 82.7% (active) | -2% | 92% (active) | 11.7% | 16% | 92% (active) | 80.2% (active)
19 | CCOC1Oc2ccccc2-c2nc(SC)ncc21 (configuration not stated) | 23% | 20% | 75.4% (active) | 14% | 20% | 19.9% | 18% | 21% | 36.6% | 26% | 18% | 15.9% | 28% | 55% | 47.6% | 17% | 19% | 43.9%

Source: PubChem BioAssay (NCI)
